Screens as filed in PubChem BioAssay.
HT1080NT lethal = kills 2HG-producing HT-1080-NT fibrosarcoma cells | HT-1080-NT fibrosarcoma viability, CellTiter-Glo ATP luminescence, 48 h | Potency, µM (highest dose often 46.1 µM), for inactives: at the top dose activity, negative = less viability, hits mostly cytotoxic | actives 1.6% (n = 360,000) | AID 686970;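 further: NT is the 2HG producing partner of a matched IDH1 knockdown line; 0% = DMSO-treated cells and -100% = media-only wells without cells; nearly all actives have a fitted effect of over 55% in size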
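HT-1080-NT fibrosarcoma cells (2HG-overproducing), 750 cells/well in RPMI with 5% FBS, dosed after 2 h and incubated 48 h at 37C. CellTiter-Glo luminescence normalized to DMSO and no-cell wells; concentration-response curves fitted and classed.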
HT1080 IDH1KD tx = HT-1080 IDH1 knockdown cell toxicity (counter line); Potency, µM (highest dose often 46.1 µM), inactives show at the highest dose activity, negative = toxicity, usual class: cytotoxic; HT-1080 IDH1 knockdown viability, ATP luminescence, 48 h; actives 2% (n = 360,000);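 further: 0% = DMSO wells and -100% = cell-free medium wells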
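IDH1KD HT-1080 cells, 750/well, RPMI + 5% FBS; compound pinned after 2 h settling; 48 h, 37 °C; CellTiter-Glo luminescence; % activity normalised to DMSO and no-cell wells; curves fitted, classed by r2 and efficacy.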
KB-3-1 tox = KB-3-1 parental cell cytotoxicity; KB-3-1 viability, CellTiter-Glo ATP luminescence, 72 h; Potency, µM (top dose mostly 46.1 µM), hits mostly cytotoxic; actives 1.4% (n = 400,000); further: on the % scale 0 is the no-effect control and ±100 the full control effect; nearly all actives have a fitted effect of over 60% in size
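Parental KB-3-1 adenocarcinoma cells in phenol-red-free DMEM with 10% FBS were pin-treated with compounds at several concentrations, incubated 72 h at 37 °C, and viability read by CellTiter-Glo luminescence; concentration-effect curves were fitted after normalization.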
SW480 rerep = DNA re-replication induction in SW480 cells; SW480 DNA re-replication, Hoechst DNA content imaging, 48 h; Potency, µM (titrated, usually from 46.1 µM), inactives show at the highest dose re-replication activation, hits mostly activators; actives 1.8% (n = 340,000); further: % of control where 0% means no effect; nearly all actives have a fitted effect of over 55% in size
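Cells (250 per well) received 23 nL compound or DMSO by pin tool and were kept 48 hr at 37 C, 5% CO2. Nuclei were then stained with Hoechst for 40 min and scanned for DNA content.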
MCF10A rerep = DNA re-replication induction in MCF 10a cells | MCF 10A DNA re-replication, Hoechst nuclear intensity, 48 h | Potency, µM (top dose mostly 46.1 µM), for the others: at the highest dose activity, positive = re-replication, most hits filed as activators | actives 2.9% (n = 350,000) | AID 624296; further: % of control where 0% means no effect; nearly all actives have a fitted effect of over 50% in size
KB-V1 cytotox = kills drug-selected multidrug resistant KB-V1 cells; AID 1347076; actives 3.4% (n = 400,000); KB-V1 MDR cells viability, CellTiter-Glo, 72 h; Potency, µM (titrated, usually from 46.1 µM), most hits filed as cytotoxic; further: on the % scale 0 is the no-effect control and ±100 the full control effect; nearly all actives have a fitted effect of over 60% in size
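Compound-treated KB-V1 multidrug-resistant cells, 72 h, 37 degrees C; viability by CellTiter-Glo. Fitted qHTS curves give the values.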
* hit, by the source's call; [ ] = another dose, or the depositor's remark. Shown are actives, neighbours in structure and some others; about 8% of the full set was active somewhere. The call rests on the fitted dose curve; in most records, active means well fitted curve in the direction sought with a large enough effect; inconclusive means small, poorly fitted or top-dose-only effect, or another doubt; inactive means no such curve, though single readings can be large; an effect the other way counts as inactive or inconclusive. Potency means the concentration at half of the fitted maximal effect.

How did Cc1cc(C)c(CN2CCN(CCCn3ccc(NC(=O)OCc4ccccc4)nc3=O)CC2)c(C)c1 do in these assays?
HT1080NT lethal: -2%; HT1080 IDH1KD tx: -6%; KB-3-1 tox: inconclusive; SW480 rerep: inconclusive; MCF10A rerep: -18%; KB-V1 cytotox: inactive

How did COc1ccc(Cn2c(=O)[nH]c3cc(C(=O)N4CCN(c5ccccc5OC)CC4)ccc3c2=O)cc1 do in these assays?
HT1080NT lethal: inconclusive; HT1080 IDH1KD tx: -19%; KB-3-1 tox: 21µM*; SW480 rerep: inconclusive; MCF10A rerep: 13%; KB-V1 cytotox: inconclusive

What do the screens show for `O=C(CSc1ncc(C(F)(F)F)cc1Cl)N1CCN(S(=O)(=O)c2ccc3ccccc3c2)CC1`?
HT1080NT lethal: -2%; HT1080 IDH1KD tx: inconclusive; KB-3-1 tox: inactive; SW480 rerep: 6%; MCF10A rerep: 18%; KB-V1 cytotox: 5.8µM*

What do the screens show for `CN=C1S/C(=C\c2ccc(N3CCOCC3)cc2C)C(=O)N1C`?
HT1080NT lethal: 17%; HT1080 IDH1KD tx: 22%; KB-3-1 tox: inactive; SW480 rerep: 1%; MCF10A rerep: -1%; KB-V1 cytotox: inactive

What do the screens show for `CCc1nnc(NC(=O)c2ccc(COc3ccccc3)o2)s1`?
HT1080NT lethal: inconclusive; HT1080 IDH1KD tx: 12%; KB-3-1 tox: inactive; SW480 rerep: -2%; MCF10A rerep: 13%; KB-V1 cytotox: 15µM*

How did O=C(c1cc2c(c(-c3cccc(-c4ccc(F)cc4)c3)n1)[C@H](CCO)N(C(=O)c1ccc3c(c1)OCO3)C2)N1CCOCC1 do in these assays?
HT1080NT lethal: 21µM*; HT1080 IDH1KD tx: inconclusive; KB-3-1 tox: inactive; KB-V1 cytotox: inconclusive

Results for COc1ccc(Nc2ncnc3sc(-c4ccccc4)cc23)cc1 ?
HT1080NT lethal: -3%; HT1080 IDH1KD tx: -2%; KB-3-1 tox: inconclusive; SW480 rerep: 7%; MCF10A rerep: inconclusive; KB-V1 cytotox: 21µM*

What do the screens show for `OC(CN1c2ccccc2Sc2ccccc21)Cn1nnc2ccccc21` (configuration not stated)?
HT1080NT lethal: -16%; HT1080 IDH1KD tx: inconclusive; KB-3-1 tox: inconclusive; SW480 rerep: 16%; MCF10A rerep: inconclusive; KB-V1 cytotox: 16µM*

How did COc1ccc(/C=N/n2c(SC)nnc2-c2ccccc2)c(OC)c1OC do in these assays?
HT1080NT lethal: -16%; HT1080 IDH1KD tx: inconclusive; KB-3-1 tox: inconclusive; SW480 rerep: 5.8µM*; MCF10A rerep: 15µM*; KB-V1 cytotox: 5.2µM*

How did CC(C)[C@H](NC(=O)c1ccccc1)C(=O)OCC(=O)N1CCN(C(=O)c2ccco2)CC1 do in these assays?
HT1080NT lethal: 16%; HT1080 IDH1KD tx: 12%; KB-3-1 tox: inactive; SW480 rerep: 0%; MCF10A rerep: inconclusive; KB-V1 cytotox: inactive

What do the screens show for `CC(=O)c1cccc(Nc2ccc(-c3ccccc3F)nn2)c1`?
HT1080NT lethal: 0%; HT1080 IDH1KD tx: -4%; KB-3-1 tox: inactive; SW480 rerep: -3%; MCF10A rerep: 0%; KB-V1 cytotox: inactive

Results for O=C(c1ccc([N+](=O)[O-])o1)N1CCN(c2nc3c(Cl)cccc3s2)CC1 ?
HT1080NT lethal: -1%; HT1080 IDH1KD tx: -10%; KB-3-1 tox: inconclusive; SW480 rerep: inconclusive; MCF10A rerep: 7.3µM*; KB-V1 cytotox: inconclusive

What do the screens show for `CC(=O)O/N=C/c1c(N2CCOCC2)n(C)c2ccccc12`?
HT1080NT lethal: inconclusive; HT1080 IDH1KD tx: -28%; KB-3-1 tox: inactive; SW480 rerep: 1.8µM*; MCF10A rerep: 20%; KB-V1 cytotox: inactive

What do the screens show for `COc1ccc(CC2S/C(=N/N=C/c3ccccc3O)NC2=O)cc1` (configuration not stated)?
HT1080NT lethal: -15%; HT1080 IDH1KD tx: -16%; KB-3-1 tox: inconclusive; SW480 rerep: 2.9µM*; MCF10A rerep: 23µM*; KB-V1 cytotox: inactive

What do the screens show for `Cc1cc(C)n(-c2nc(NCC(C)O)c3c4c(sc3n2)COC(C)(C)C4)n1` (configuration not stated)?
HT1080NT lethal: inconclusive; HT1080 IDH1KD tx: inconclusive; KB-3-1 tox: inactive; SW480 rerep: inconclusive; MCF10A rerep: -2%; KB-V1 cytotox: inactive

What do the screens show for `O=C(CCCCn1c(=O)c2ccccc2n(Cc2ccc(Cl)cc2)c1=O)NCc1ccco1`?
HT1080NT lethal: inconclusive; HT1080 IDH1KD tx: -17%[9.24 µM]; KB-3-1 tox: 15µM*; SW480 rerep: inconclusive; MCF10A rerep: inconclusive; KB-V1 cytotox: 4.6µM*

How did COc1ccc(CC(NC(C)=O)C(=O)NC2CCN(S(=O)(=O)c3ccccc3)CC2)c(OC)c1 (configuration not stated) do in these assays?
HT1080NT lethal: 1%; HT1080 IDH1KD tx: 1%; KB-3-1 tox: inactive; SW480 rerep: -2%; MCF10A rerep: -2%; KB-V1 cytotox: inactive

Results for COc1cccc(-c2c(C(=O)N/N=C(\C)COc3ccccc3)nnn2-c2nonc2N)c1 ?
HT1080NT lethal: 11%; HT1080 IDH1KD tx: -6%; KB-3-1 tox: inactive; SW480 rerep: -11%; MCF10A rerep: 3%; KB-V1 cytotox: inactive

Results for O=C(CSc1nnc(-c2ccccc2)c(-c2ccccc2)n1)NCc1ccco1 ?
HT1080NT lethal: -30%; HT1080 IDH1KD tx: inconclusive; KB-3-1 tox: inconclusive; SW480 rerep: 19%; MCF10A rerep: 18µM*; KB-V1 cytotox: 16µM*

What do the screens show for `COc1cc(/C=N/NC(=O)c2cccc3ccccc23)ccc1OCC(N)=O`?
HT1080NT lethal: -8%; HT1080 IDH1KD tx: -1%; KB-3-1 tox: inactive; SW480 rerep: -7%; MCF10A rerep: 0%; KB-V1 cytotox: inactive

Results for COc1ccc(OCC(O)Cn2c(Nc3cccc(C)c3)nc3c2c(=O)n(C)c(=O)n3C)cc1 (configuration not stated) ?
HT1080NT lethal: 5%; HT1080 IDH1KD tx: 7%; KB-3-1 tox: inactive; SW480 rerep: -5%; MCF10A rerep: 8%; KB-V1 cytotox: inactive

Results for O=C(CNC(c1ccccc1)c1ccccc1)Nc1ccccc1-c1ccccc1 ?
HT1080NT lethal: -17%; HT1080 IDH1KD tx: -29%; KB-3-1 tox: inconclusive; SW480 rerep: 3%; MCF10A rerep: inconclusive; KB-V1 cytotox: 15µM*

What do the screens show for `N#Cc1ccc(N2Cc3ccccc3C2=NC(=O)c2cccs2)cc1`?
HT1080NT lethal: 4%; HT1080 IDH1KD tx: 2%; KB-3-1 tox: inactive; SW480 rerep: 25%; MCF10A rerep: -2%; KB-V1 cytotox: 18µM*

How did C=CCNC(=S)N1CCN(c2cccc(C(F)(F)F)c2)CC1 do in these assays?
HT1080NT lethal: -6%; HT1080 IDH1KD tx: -10%; KB-3-1 tox: inactive; SW480 rerep: 16%; MCF10A rerep: 0%; KB-V1 cytotox: inconclusive
